Laboratory results: the supplement of paper PMC10849652
About 7,900 targets were measured; listed, in parts, are those with a hit and a random draw of the rest. About 0.6% of all pairs of compound and target were hits.

The targets below were run with Cc1cccc(CC(=O)N2CCc3c2ccc(-c2cn(C)c4ncnc(N)c24)c3F)n1 (assay: log2 fold change, soluble protein after heating vs DMSO (PISA); higher = thermal stabilisation; K562 cells, 10 uM, 30 min; active = over 0.2 and 3.5 SD of the protein, either way, in both replicates (recomputed)).
In short: (§1)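 Soluble protein was defined as the supernatant after 21,000xg for 90 min. It came from K562 cells at 2×10^6 cells/mL given 10 μM compound for 30 min, heated in aliquots for 3 min across 48°C-58°C, pooled, and extracted in PBS with 0.5% NP-40 at 4°C, and was quantified by TMTpro 16plex LC-MS/MS with equalised channel sums. Thermal stability against control samples, from duplicates, is reported as log2 fold change.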

UniProt Q8IWA5, sequence (Q8IWA5 whole entry, looked up): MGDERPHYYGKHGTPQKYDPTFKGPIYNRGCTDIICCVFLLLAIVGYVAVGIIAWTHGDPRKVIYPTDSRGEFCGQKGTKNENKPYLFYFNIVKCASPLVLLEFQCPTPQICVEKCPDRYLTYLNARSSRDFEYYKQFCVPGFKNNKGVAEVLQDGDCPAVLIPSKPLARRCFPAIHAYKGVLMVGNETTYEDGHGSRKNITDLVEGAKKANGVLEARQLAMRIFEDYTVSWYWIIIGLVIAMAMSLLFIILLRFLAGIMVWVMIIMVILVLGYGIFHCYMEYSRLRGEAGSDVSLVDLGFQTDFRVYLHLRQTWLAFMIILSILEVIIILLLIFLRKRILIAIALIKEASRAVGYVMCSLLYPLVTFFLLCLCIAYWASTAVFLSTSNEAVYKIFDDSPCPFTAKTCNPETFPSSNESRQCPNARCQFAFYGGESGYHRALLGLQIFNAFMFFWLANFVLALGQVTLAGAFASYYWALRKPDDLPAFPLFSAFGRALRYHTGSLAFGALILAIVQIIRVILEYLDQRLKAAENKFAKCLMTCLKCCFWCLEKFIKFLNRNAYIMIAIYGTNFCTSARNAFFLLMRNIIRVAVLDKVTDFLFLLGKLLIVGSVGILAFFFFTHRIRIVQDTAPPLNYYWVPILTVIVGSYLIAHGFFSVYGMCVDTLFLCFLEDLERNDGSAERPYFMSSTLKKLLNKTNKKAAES
UniProt Q9NVC3, sequence (Q9NVC3 whole entry, looked up): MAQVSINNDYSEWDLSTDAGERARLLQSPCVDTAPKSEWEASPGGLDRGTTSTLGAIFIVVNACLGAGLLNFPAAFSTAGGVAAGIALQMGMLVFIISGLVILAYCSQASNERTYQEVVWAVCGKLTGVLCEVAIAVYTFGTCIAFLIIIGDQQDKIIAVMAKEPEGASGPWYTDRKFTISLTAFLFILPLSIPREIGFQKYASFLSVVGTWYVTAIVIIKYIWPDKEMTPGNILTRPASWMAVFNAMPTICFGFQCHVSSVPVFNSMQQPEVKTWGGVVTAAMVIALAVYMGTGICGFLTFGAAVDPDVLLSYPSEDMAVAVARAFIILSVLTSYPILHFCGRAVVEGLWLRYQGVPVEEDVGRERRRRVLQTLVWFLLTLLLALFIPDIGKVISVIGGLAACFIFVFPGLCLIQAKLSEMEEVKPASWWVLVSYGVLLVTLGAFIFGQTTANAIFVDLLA
UniProt Q15796, sequence (Q15796 whole entry, looked up): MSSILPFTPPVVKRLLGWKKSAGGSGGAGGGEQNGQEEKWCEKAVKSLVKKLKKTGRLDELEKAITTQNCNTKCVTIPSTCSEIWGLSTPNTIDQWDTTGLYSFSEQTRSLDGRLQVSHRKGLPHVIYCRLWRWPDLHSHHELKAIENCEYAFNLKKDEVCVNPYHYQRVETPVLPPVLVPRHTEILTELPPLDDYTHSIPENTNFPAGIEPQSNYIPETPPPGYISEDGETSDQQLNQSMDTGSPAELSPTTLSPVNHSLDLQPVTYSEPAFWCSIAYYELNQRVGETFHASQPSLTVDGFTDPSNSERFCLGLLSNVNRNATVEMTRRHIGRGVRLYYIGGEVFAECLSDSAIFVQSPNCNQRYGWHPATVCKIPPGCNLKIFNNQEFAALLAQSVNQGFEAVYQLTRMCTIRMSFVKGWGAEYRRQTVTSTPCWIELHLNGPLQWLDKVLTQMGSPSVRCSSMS
UniProt P35610, sequence (P35610 whole entry, looked up): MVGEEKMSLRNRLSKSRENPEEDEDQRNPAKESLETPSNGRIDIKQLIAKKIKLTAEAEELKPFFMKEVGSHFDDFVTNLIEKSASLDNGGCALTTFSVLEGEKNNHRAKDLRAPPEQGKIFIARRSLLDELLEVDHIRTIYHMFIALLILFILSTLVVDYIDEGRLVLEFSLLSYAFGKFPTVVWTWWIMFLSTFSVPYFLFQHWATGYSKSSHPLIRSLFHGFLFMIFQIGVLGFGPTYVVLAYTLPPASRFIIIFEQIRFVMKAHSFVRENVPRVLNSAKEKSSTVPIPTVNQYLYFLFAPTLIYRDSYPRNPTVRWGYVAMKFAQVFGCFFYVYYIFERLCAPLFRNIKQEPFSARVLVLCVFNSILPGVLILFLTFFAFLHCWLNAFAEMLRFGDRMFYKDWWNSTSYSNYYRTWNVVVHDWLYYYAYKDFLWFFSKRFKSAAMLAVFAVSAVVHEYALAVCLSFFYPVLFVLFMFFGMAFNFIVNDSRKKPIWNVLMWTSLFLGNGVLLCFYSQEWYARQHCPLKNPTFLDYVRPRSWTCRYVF
UniProt Q8IY18, sequence (Q8IY18 whole entry, looked up): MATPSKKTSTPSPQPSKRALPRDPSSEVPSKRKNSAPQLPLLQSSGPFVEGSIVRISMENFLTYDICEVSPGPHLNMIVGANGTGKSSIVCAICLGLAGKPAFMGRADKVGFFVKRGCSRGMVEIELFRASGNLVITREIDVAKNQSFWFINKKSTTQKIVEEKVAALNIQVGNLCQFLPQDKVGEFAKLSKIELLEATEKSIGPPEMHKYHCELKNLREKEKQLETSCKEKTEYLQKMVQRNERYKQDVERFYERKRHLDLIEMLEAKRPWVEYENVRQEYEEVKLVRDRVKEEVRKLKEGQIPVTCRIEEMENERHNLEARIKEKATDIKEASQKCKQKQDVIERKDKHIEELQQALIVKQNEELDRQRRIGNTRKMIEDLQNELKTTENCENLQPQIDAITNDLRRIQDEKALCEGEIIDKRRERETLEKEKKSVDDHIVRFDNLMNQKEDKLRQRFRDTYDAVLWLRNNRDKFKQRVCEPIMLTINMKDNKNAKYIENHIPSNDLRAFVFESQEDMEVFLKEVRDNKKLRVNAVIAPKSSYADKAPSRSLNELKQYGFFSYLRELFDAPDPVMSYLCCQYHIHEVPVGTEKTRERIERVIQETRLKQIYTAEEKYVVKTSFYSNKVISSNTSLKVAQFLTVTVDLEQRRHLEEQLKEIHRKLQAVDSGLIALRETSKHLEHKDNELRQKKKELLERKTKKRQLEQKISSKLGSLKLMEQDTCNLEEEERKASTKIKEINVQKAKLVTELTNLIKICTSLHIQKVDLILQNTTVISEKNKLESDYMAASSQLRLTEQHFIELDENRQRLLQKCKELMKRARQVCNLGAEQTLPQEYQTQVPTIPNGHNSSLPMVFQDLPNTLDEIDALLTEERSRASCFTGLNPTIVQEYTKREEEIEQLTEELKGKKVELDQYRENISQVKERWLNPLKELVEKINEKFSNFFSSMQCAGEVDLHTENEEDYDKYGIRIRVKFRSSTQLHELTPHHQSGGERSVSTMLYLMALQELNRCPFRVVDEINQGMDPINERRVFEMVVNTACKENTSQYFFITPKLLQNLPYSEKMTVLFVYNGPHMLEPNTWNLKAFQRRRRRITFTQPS
UniProt O15400, sequence (O15400 whole entry, looked up): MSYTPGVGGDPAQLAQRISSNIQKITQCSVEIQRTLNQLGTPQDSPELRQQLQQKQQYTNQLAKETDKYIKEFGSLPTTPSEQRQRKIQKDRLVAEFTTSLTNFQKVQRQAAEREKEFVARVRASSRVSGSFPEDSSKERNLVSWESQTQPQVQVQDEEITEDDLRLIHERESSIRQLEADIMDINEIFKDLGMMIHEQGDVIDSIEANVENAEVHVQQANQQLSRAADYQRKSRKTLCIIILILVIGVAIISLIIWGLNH
UniProt O60271, sequence (O60271 whole entry, looked up): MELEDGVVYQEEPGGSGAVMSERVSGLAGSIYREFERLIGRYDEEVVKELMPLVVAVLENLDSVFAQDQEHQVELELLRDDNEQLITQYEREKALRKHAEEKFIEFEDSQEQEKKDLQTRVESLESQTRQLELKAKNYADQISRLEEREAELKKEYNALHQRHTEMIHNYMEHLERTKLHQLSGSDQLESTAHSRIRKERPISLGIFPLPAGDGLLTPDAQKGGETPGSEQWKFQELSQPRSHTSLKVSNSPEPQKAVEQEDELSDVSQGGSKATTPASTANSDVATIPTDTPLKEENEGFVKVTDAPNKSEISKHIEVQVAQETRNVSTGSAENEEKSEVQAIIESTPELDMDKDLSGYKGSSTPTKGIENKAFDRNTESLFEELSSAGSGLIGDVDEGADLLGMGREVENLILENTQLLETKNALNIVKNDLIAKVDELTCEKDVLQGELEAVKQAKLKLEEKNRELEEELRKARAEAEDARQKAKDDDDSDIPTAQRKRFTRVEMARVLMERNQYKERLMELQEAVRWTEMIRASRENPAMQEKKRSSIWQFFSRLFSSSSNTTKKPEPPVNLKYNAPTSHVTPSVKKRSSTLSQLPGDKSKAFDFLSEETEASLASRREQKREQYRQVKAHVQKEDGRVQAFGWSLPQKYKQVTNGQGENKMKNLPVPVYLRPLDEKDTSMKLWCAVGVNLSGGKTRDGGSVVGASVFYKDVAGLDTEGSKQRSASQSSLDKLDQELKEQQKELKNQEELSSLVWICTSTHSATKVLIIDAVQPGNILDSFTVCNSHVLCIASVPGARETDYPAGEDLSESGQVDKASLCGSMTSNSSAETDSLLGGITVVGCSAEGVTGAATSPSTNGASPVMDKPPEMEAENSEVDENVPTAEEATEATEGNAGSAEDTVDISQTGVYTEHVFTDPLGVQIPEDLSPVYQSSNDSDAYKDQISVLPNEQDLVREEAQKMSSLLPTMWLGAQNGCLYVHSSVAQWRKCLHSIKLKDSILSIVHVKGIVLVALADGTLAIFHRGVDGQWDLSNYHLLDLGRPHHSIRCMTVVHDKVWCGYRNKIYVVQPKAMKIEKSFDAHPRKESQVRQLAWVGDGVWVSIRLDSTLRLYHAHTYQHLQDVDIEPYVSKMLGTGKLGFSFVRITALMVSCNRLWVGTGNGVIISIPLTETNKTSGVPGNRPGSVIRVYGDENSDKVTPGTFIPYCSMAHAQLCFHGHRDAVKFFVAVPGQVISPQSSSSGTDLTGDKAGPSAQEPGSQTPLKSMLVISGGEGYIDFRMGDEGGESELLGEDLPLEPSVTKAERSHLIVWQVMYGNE
UniProt Q9BYN0, sequence (Q9BYN0 whole entry, looked up): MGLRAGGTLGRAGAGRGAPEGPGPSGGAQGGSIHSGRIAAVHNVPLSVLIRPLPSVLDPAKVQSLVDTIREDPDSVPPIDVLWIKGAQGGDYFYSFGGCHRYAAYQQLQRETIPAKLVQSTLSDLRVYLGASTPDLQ

log2 fold change, active:
TM9SF4 (UniProt Q92544) 0.252

log2 fold change, inactive:
SYNE2 isoform 2 (UniProt Q8WXH0) 0.031, SPAG9 (UniProt O60271) -0.014, SRFBP1 (UniProt Q8NEF9) -0.014, SMC5 (UniProt Q8IY18) -0.029, SLC38A7 (UniProt Q9NVC3) 0.016, SLC30A10 (UniProt Q6XR72) -0.148, TK1 (UniProt K7ERV3) 0.022, SMCHD1 (UniProt A6NHR9) 0, SLC44A2 isoform 2 (UniProt Q8IWA5) -0.053, SYNE1 (UniProt Q8NF91) 0.008, TENT5C (UniProt Q5VWP2) 0.009, SRCAP (UniProt Q6ZRS2) -0.001, TBC1D20 isoform 3 (UniProt Q96BZ9) -0.083, STK11IP (UniProt Q8N1F8) 0.111, SMAD2 (UniProt Q15796) -0.037, STXBP2 isoform 3 (UniProt Q15833) 0.096, SPIRE1 (UniProt Q08AE8) -0.194, TGFBR1 isoform 2 (UniProt P36897) -0.052, STK38L (UniProt Q9Y2H1) -0.065, STARD3 (UniProt Q14849) 0.064, SRC isoform 2 (UniProt P12931) -0.037, SRSF6 (UniProt Q13247) 0.192, TEX30 (UniProt Q5JUR7) -0.053, TFAM (UniProt Q00059) 0.013, SLC39A11 (UniProt Q8N1S5) -0.043, SLC25A38 (UniProt Q96DW6) -0.03, SSBP4 (UniProt Q9BWG4) -0.069, TAOK3 (UniProt Q9H2K8) 0.012, SRI (UniProt P30626) 0.062, SNX15 (UniProt Q9NRS6) 0.154, SRXN1 (UniProt Q9BYN0) -0.157, STX7 (UniProt O15400) -0.135, SMARCA4 (UniProt P51532) -0.118, TATDN2 (UniProt Q93075) -0.151, TACC2 (UniProt O95359) 0.011, SOAT1 (UniProt P35610) 0.011, SP1 (UniProt P08047) -0.006

These targets were tested with Cc1cn(-c2cc(NC(=O)c3ccc(C)c(Nc4nccc(-c5cccnc5)n4)c3)cc(C(F)(F)F)c2)cn1 [nilotinib] in the same assay as above.
In short: as §1

log2 fold change, active:
SOAT1 (UniProt P35610) 0.566

log2 fold change, inactive:
SYNE2 isoform 2 (UniProt Q8WXH0) -0.115, SPAG9 (UniProt O60271) -0.039, SRFBP1 (UniProt Q8NEF9) 0.303, SMC5 (UniProt Q8IY18) 0, SLC38A7 (UniProt Q9NVC3) 0.05, SLC30A10 (UniProt Q6XR72) 0.029, TK1 (UniProt K7ERV3) -0.108, SMCHD1 (UniProt A6NHR9) 0.037, SLC44A2 isoform 2 (UniProt Q8IWA5) 0.13, SYNE1 (UniProt Q8NF91) 0.021, TENT5C (UniProt Q5VWP2) 0.002, SRCAP (UniProt Q6ZRS2) 0.072, TBC1D20 isoform 3 (UniProt Q96BZ9) 0.07, STK11IP (UniProt Q8N1F8) -0.081, SMAD2 (UniProt Q15796) -0.085, STXBP2 isoform 3 (UniProt Q15833) -0.099, SPIRE1 (UniProt Q08AE8) 0.007, TGFBR1 isoform 2 (UniProt P36897) -0.049, STK38L (UniProt Q9Y2H1) -0.032, STARD3 (UniProt Q14849) 0.215, SRC isoform 2 (UniProt P12931) -0.041, SRSF6 (UniProt Q13247) 0.155, TEX30 (UniProt Q5JUR7) -0.147, TFAM (UniProt Q00059) -0.025, SLC39A11 (UniProt Q8N1S5) -0.028, TM9SF4 (UniProt Q92544) 0.005, SLC25A38 (UniProt Q96DW6) -0.03, SSBP4 (UniProt Q9BWG4) 0.038, TAOK3 (UniProt Q9H2K8) -0.05, SRI (UniProt P30626) 0.017, SNX15 (UniProt Q9NRS6) -0.064, SRXN1 (UniProt Q9BYN0) -0.017, STX7 (UniProt O15400) 0.009, TATDN2 (UniProt Q93075) 0.137, TACC2 (UniProt O95359) 0.027, SP1 (UniProt P08047) 0.005
